Hits are enriched below; roughly 2.2% of the tested compounds scored in any of these assays.
NTR1 ag = agonists of human NTR1, primary screen, imaging, U2OS cells, beta-arrestin-GFP, high content; Neurotensin receptor type 1 (Homo sapiens), P30989; AID 493036, 2011; activation, % at 20 µM; NTR1-U2OS beta-arrestin-GFP spot imaging, agonist mode; 330,000 tested, 0.17% active;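 active means activation at or above 40% of the spot to cytoplasm intensity ratio, with at least 20 cells analyzed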
Target sequence (P30989 whole entry, looked up): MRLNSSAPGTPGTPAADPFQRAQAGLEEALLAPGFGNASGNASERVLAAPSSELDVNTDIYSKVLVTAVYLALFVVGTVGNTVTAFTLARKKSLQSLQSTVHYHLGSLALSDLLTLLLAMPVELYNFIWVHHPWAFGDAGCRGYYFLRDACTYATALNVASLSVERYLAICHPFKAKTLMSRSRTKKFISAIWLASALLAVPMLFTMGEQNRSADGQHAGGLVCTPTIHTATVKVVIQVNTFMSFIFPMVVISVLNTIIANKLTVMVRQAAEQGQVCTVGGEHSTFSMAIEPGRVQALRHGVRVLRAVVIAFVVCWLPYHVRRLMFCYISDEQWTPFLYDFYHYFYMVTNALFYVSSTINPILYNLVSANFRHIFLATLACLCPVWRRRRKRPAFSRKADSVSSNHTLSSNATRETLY
ANO1 block = TMEM16A chloride channel inhibitors, primary screen, cell-based, HTS. AID 588511, 2011. HEK293 TMEM16A/YFP iodide influx fluorescence, ionomycin. Anoctamin-1 (Mus musculus), Q8BHY3. 310,000 tested, 1.2% active. normalized B-score (activity score, 25-100; higher = stronger inhibition) at 10 µM;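 active means ratio plate-corrected score three or more library SD toward inhibition, starting fluorescence score within five deviations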;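 further: score derived from kinetic fluorescence span divided by baseline fluorescence per well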
CHO-K1 Ca antag = M1 antagonist counterscreen hit in parental CHO-K1 cells; ATP-induced calcium, Fluo-8 fluorescence; inhibition, % at 3 µM; 360,000 tested, 0.6% active;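 active means inhibition above a per-plate cutoff, the plate's mean sample inhibition plus 3 SD, cut at about 24% in these data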
M1 PAM parental = nonselective calcium activators in parental CHO-K1 cells, primary screen, counter-screen for M1 PAM project, cell-based, Fluo-8 calcium fluorescence, full deck, 1536-well. ATP EC20; 0% at ATP EC20, 100% at ATP max. activation, % at 3 µM. 360,000 tested, 0.02% active. AID 602247, 2012;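 active means activation above the run cutoff, the mean activation of all test compounds plus 3 SD, cut at about 40% in these data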;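 further: peak over basal fluorescence ratio in a 140 s read after ATP addition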
TMEM16A act = TMEM16A chloride channel activators or potentiators, primary screen, cell-based, HTS; Anoctamin-1 (Mus musculus), Q8BHY3; B-score at 10 µM; AID 623877, 2012; HEK293 TMEM16A/YFP-H148Q/I152L, iodide quench fluorescence; active compounds read low; 340,000 tested, 0.3% active;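 active means fluorescence-ratio B-score plate-corrected deviation score at least 3 library SD below zero, with starting fluorescence score within 5 deviations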;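 further: channel opened by trigger with iodide after compound preincubation; score built on the fluorescence ratio of max minus min over baseline; more negative score means more quench and so TMEM16A activation or potentiation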
M1 ag parental = counter-screen for M1 agonists: effect in parental CHO-K1 cells; Fluo-8 calcium fluorescence; scaled to maximal ATP response, vehicle zero; activation, % at 3 µM; 360,000 tested, 0.48% active; in the data active means activation above about 15%;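 further: untransfected CHO-K1 host cells lacking M1 receptor as counterscreen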
Each line names hits and unclear results; the compound was inactive in the other large screens.

O=C(O)CSc1ccn(Cc2ccccc2)c1	none (no result: NTR1 ag, ANO1 block, TMEM16A act)
COc1ccc(CN(C2CCCCC2C)S(=O)(=O)c2ccc(S(=O)(=O)N(C)C)cc2)cc1OC (stereo not given)	TMEM16A act -29
COc1ccc(-c2nnc(SCC(=O)N(Cc3ccccc3)C(C)(C)C)o2)cc1OC	ANO1 block 100
COc1ccc(C2Nc3cccc(O)c3C(=O)N2Cc2ccccc2)cc1COc1ccc(NC(C)=O)cc1 (stereo not given)	none (no result: NTR1 ag, ANO1 block, TMEM16A act)
c1ccc2c(c1)nc(Nc1ccc(N3CCCCC3)cc1)c1nncn12	none
C/C(=N\NC(=S)NC(C)C)c1ccccc1OC(F)F	TMEM16A act -39
COc1ccc(CCNC(=O)C2CCCN(S(=O)(=O)c3cc(C)ccc3OC)C2)cc1OC (stereo not given)	none
CCN(C(=O)CSc1nc(C)nc2sc(C)c(C)c12)c1ccc(F)cc1	TMEM16A act -41 (no result: ANO1 block)
Cc1ccc(-n2[nH]c(C)c(/C=N/Nc3ccc([N+](=O)[O-])cc3[N+](=O)[O-])c2=O)cc1C	ANO1 block 25
O=C(Nc1ccc(N2CCOCC2)cc1)Nc1ccc(Cl)c(Cl)c1	CHO-K1 Ca antag 33.3
C=CCn1c(C)cc(C(=O)COc2ccc(C)nc2[N+](=O)[O-])c1C	M1 ag parental 17
O=C(O)Cc1ccc(NC(=O)COc2ccc3ccccc3c2)cc1	none
COc1cc(OC)c(NS(=O)(=O)c2cccc(C(=O)OCC(=O)NCC3CCCO3)c2)cc1Cl (stereo not given)	TMEM16A act -7.83
COc1ccc(CCNC(=O)c2cc3cc(F)ccc3nc2C)cc1OC	M1 ag parental 16
CCC1(C(=O)O)NC(c2cc(OC)ccc2O)C2C(=O)N(Cc3ccccc3)C(=O)C21 (stereo not given)	none
COc1ccccc1OCc1ccc(C(=O)NC(C)(C)C)o1	none
CCC1CCCCN1S(=O)(=O)c1ccc(S(=O)(=O)N(Cc2cccs2)C2CC2)cc1 (stereo not given)	TMEM16A act -16.1
Cn1cc(Cc2ccccc2)c(=O)c(Cc2ccccc2)c1	none (no result: NTR1 ag, ANO1 block)
CC(OC(=O)c1ccc2c(c1)OCO2)C(=O)NC1CCCCC1 (stereo not given)	none (no result: NTR1 ag, ANO1 block, TMEM16A act)
CC(C)(C)c1nc(SCC(=O)Nc2nc3c(s2)CCCC3)c2ccccc2n1	none
Cc1ccc(S(=O)(=O)N2[C@@H](c3ccc(Cl)cc3)C(C(=O)O)=CC[C@H]2c2ccc(Cl)c(Cl)c2)cc1	ANO1 block 100
Cc1ccccc1C(=O)Nc1nc(=S)ss1	ANO1 block 100
CCc1c(C2(O)CCCCC2)[nH]c2cc(C(F)(F)F)ccc12	ANO1 block 100
CC(C)C[C@@H](CN)NC(=O)c1nc[nH]c1C(=O)N[C@@H](CC(C)C)C(=O)CNC[C@H](C)NC(=O)c1nc[nH]c1C(=O)N[C@@H](CC(=O)O)C(=O)O	none (no result: NTR1 ag, ANO1 block, TMEM16A act)
N/C(=N\OC(=O)c1cc(Cl)ccc1Cl)c1ccncc1	TMEM16A act -10
CC(C)(C)c1ccc(C(=O)Nc2cccnc2)cc1	none
Cc1ccc(-n2ncc3c(N4CCCC4)ncnc32)c(C)c1	none
Cc1ccc(-c2nc(N)c3c(-c4ccc(C)cc4)nn(C(C)(C)C)c3n2)cc1	ANO1 block 100
CC(=O)Nc1ccc(SCC(=O)Nc2ccccc2N2CCOCC2)cc1	none (no result: ANO1 block)
CCOC(=O)[C@@H]1[C@H]2COc3cc(OC)ccc3[C@H]2N2C(=O)N(c3ccc(C(F)(F)F)cc3)C(=O)[C@]12C	CHO-K1 Ca antag 33.0 (no result: ANO1 block)
O=C(Nc1ccc2c(c1)OCO2)c1ccc2nc([C@@H]3O[C@H](CO)[C@H](O)[C@H](O)[C@H]3O)[nH]c2c1	none (no result: NTR1 ag, ANO1 block, TMEM16A act)
O=S1(=O)CC(N2CCN(CC3CC3)CC2)CN1C1CCCC1 (stereo not given)	CHO-K1 Ca antag 26 (no result: NTR1 ag, ANO1 block, TMEM16A act)
CCOC(=O)CSc1nc2sc(C)c(C)c2c(=O)[nH]1	none
CCc1ccc(CC2S/C(=C(\C#N)C(C)=O)NC2=O)cc1 (stereo not given)	ANO1 block 100

From PubChem BioAssay
